PubChem BioAssay AID1929 (Vanderbilt High Throughput Screening Facility, 2009)
Activity calls are given as the source filed them. No rule for the calls is given here.

The molecules below were run against Muscarinic acetylcholine receptor M3 (Homo sapiens) (UniProt P20309) (assay: hM3 positive allosteric modulation, ACh fold-shift, SAR follow-up, selectivity assay for M4 PAM project, cell-based, analogs, calcium (AID 1929)). Conditions: hM3 cells, ACh CRC fold-shift, calcium mobilization; with ACh 0.1 µM; with compound at fixed dose.
Chain of Muscarinic acetylcholine receptor M3 (Homo sapiens) (P20309 whole entry, looked up): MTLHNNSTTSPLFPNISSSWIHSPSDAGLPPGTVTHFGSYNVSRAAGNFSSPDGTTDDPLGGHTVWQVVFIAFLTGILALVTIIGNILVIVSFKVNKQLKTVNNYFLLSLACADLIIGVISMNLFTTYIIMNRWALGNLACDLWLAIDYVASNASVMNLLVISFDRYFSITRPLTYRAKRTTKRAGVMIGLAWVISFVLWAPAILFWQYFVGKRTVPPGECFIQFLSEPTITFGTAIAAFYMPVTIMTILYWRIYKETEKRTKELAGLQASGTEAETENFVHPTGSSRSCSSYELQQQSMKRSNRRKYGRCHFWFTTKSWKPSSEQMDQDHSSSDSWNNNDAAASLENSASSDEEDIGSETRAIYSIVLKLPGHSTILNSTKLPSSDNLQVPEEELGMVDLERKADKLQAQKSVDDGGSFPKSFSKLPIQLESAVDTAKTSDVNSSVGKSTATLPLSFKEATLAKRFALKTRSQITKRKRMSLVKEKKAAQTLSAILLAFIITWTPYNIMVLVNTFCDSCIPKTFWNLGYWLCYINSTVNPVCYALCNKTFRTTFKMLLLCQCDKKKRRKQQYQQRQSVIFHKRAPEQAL

ACh response, % max, inactive:
Cc1cc(OCc2ccncc2)nc2sc(C(=O)NCc3cccc(F)c3F)c(N)c12 94.7
Cc1cc(OCCN2CCOCC2)nc2sc(C(=O)NC(C)(C)C)c(N)c12 96.8
COc1ccc(CNC(=O)c2sc3nc(OCc4ccncc4)cc(C)c3c2N)cc1 90.1
Cc1cc(OCc2ccncc2)nc2sc(C(=O)NCc3cc(F)ccc3F)c(N)c12 96.3
